USP30 inh – inhibitors of human USP30 deubiquitinase; purified USP30, Ub-rhodamine cleavage fluorescence; hit rate 5.3% among 47,000; inhibition, % at 25 µM; Q70CQ3
USP8 inh – inhibitors of human USP8 deubiquitinase | AID 1645853 | hit rate 4.2% among 47,000 | P40818 | inhibition, % at 20 µM | purified USP8, Ub-rhodamine cleavage fluorescence, 30 min
USP10 inh – blocks human USP10 ubiquitin-rhodamine cleavage | Q14694 | purified USP10, Ub-rhodamine fluorescence, 60 min | inhibition, % at 20 µM | hit rate 1.1% among 47,000 | AID 1645856
Target sequence (Q14694 whole entry, looked up): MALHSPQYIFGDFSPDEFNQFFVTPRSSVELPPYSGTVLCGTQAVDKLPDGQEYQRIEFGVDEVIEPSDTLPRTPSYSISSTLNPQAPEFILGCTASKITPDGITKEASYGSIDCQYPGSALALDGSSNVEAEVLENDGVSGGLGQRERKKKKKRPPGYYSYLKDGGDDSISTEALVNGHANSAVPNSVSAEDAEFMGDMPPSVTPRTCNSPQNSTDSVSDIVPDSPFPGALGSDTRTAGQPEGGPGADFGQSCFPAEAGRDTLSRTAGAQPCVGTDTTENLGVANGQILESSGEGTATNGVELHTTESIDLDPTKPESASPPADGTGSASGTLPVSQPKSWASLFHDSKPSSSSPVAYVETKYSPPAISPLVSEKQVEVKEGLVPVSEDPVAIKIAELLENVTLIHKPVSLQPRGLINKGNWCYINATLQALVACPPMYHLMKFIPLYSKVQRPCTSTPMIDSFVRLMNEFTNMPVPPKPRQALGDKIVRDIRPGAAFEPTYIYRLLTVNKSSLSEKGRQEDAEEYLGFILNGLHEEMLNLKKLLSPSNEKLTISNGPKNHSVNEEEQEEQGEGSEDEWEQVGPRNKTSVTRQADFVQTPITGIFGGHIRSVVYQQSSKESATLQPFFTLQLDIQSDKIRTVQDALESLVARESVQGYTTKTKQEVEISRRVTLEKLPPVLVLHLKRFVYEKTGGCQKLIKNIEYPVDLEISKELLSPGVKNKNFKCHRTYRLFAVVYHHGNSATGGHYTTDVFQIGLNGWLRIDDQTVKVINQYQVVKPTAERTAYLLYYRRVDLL
USP17 inh – human USP17-like deubiquitinase inhibition; A8MUK1; purified USP17, Ub-rhodamine cleavage fluorescence, 3 h; inhibition, % at 50 µM; hit rate 6.5% among 47,000
USP28 block – inhibitors of human USP28 deubiquitinase. purified USP28, Ub-rhodamine cleavage fluorescence, 30 min. inhibition, % at 25 µM. hit rate 3% among 47,000. Q96RU2. AID 1645857
Each line names hits and unclear results; the compound was inactive in the other large screens. Rows were chosen to be rich in hits. Some 14% of all compounds tested hit in one or more screens of this group. Rule as the data show it: active = inhibition above about 30%; inactive = the rest.

O=c1c2ccccc2c(-c2nc(-c3ccncc3)no2)cn1-c1ccccc1	USP17 inh 73
CC(C)(C)c1cc(NC(=O)CCc2ccccc2)no1	none
CC(C)c1nc2sc3c(NCCCN4CCOCC4)ncnc3c2c2c1CCC2	USP28 block 48
CCCc1nc2sc3c(NCc4ccco4)ncnc3c2c2c1CCC2	USP28 block 80
COc1cc2c(=O)n(CC3CCCO3)c(=O)n(CC(=O)c3ccc4c(c3)OCO4)c2cc1OC (configuration not stated)	USP8 inh 47, USP10 inh 33
CC(C)c1ccc(NCc2cc3cc4c(cc3[nH]c2=O)OCCO4)cc1	none
CCCNc1cc(-c2ccccc2)nc2nc(-c3cccnc3)nn12	USP17 inh 54.3
O=C(NCc1ccccc1Cl)c1ccc2cn[nH]c2c1	USP28 block 55
COc1ccc(OC)c(NC(=O)c2cc3c(OC)cccc3[nH]2)c1	none
Cc1ccccc1NC(=O)N1CCC2(CC1)NC(=O)[C@H]1CN(CC(C)C)C[C@H]12	none
Cc1cccc(C)c1NC(=O)C(C)n1c(C)nc2onc(C)c2c1=O (configuration not stated)	USP30 inh 43 (no result: USP17 inh)
Cc1ccc(CNC(=O)c2c(O)c3cccc4c3n(c2=O)CC4)cc1	USP8 inh 59
O=C(O)C1CCCN(Cc2c(-c3cccs3)nc3ncccn23)C1 (configuration not stated)	none
Cc1cn2c(=O)cc(COC(=O)c3ccc(NC(=O)c4ccccc4)cc3)nc2s1	USP17 inh 39
O=c1ccc(-c2noc(-c3cccc4[nH]ccc34)n2)c[nH]1	none
O=C1CC(c2noc(-c3ccccn3)n2)CN1c1ccc(F)cc1 (configuration not stated)	none
COc1ccc(NC(=O)N(Cc2ccc(F)cc2)Cc2cc3cc4c(cc3[nH]c2=O)OCCO4)cc1	none
Cc1cc2c3c([nH]c2cc1S(=O)(=O)NCc1ccc2c(c1)OCO2)CCCC3=O	USP28 block 30.9
CCOc1ccc(Oc2ccc(NC(=O)COc3ccc(C(=O)c4ccccc4)cc3)cc2)cc1	none
COc1ccc(CNC(=O)C(C)Sc2nnnn2C)cc1 (configuration not stated)	none
COc1cccc(CC(=O)Nc2cc(F)c3nc(N4CCOCC4)ccc3c2)c1	USP8 inh 72, USP17 inh 58, USP28 block 36
COc1ccc(Cn2cc(-c3ccc(Cl)cc3)cc(C#N)c2=O)cc1	USP30 inh 42
Cc1cnc(C(=O)N2CCC[C@@H]3NC(=O)c4ccccc4OCC/C=C/C[C@@H]32)cn1	USP28 block 45.0
O=C(Nc1cccc(Cl)c1)N1CCN(c2cc(C(F)(F)F)ccn2)CC1	USP17 inh 59
Cc1c(-c2nc(-c3ccccc3Cl)no2)nnn1-c1cccc(F)c1	USP30 inh 62.2, USP10 inh 38.1, USP17 inh 35.9
CCc1cc(OCC(=O)NC(c2ccccc2)c2ccccc2)ccc1Cl	none
O=C1[C@H]2Cc3c([nH]c4ccccc34)C(c3ccccc3)N2C(=O)N1c1ccc2c(c1)OCCO2 (some centres not stated)	none
COc1ccccc1CN1C(=O)CCC1(C)C(=O)NCc1ccccc1 (configuration not stated)	none
Cc1cccc(C)c1NC(=O)C1CCCCN1S(=O)(=O)c1ccc(F)cc1 (configuration not stated)	none
Cc1cc(N2CCOCC2)nc2ccc(NC(=O)CCC(=O)Nc3ccc(F)cc3)cc12	USP30 inh 39, USP17 inh 60
CCn1c(=O)c2nscc2n(CC(=O)NCc2ccc(Cl)cc2)c1=O	none
CN1CC(=O)N(C2CCCNC2)Cc2c(NC3CCCCCC3)ncnc21 (configuration not stated)	none
Cc1nccc(-c2sc(C3CCN(C(=O)c4ccco4)CC3)nc2C)n1	none
O=C(NCc1cccnc1)c1ccc(N2CCC(NCc3cccc(C(F)(F)F)c3)CC2)cc1	none
Cn1c(=O)c2c(ncn2CC(=O)OCC(=O)Nc2ccc3c(c2)CCC3)n(C)c1=O	none
COc1ccc2nc(-c3cccc(NC(=O)C4CCCC4)c3)cn2n1	none
NS(=O)(=O)c1cccc(NCc2nc3scc(-c4ccccc4)c3c(=O)[nH]2)c1	USP30 inh 32, USP17 inh 43, USP28 block 48
COc1ccccc1C(=O)Nc1ccccc1-c1nc(-c2ccccn2)no1	USP17 inh 32.5 (no result: USP30 inh, USP28 block)
O=C(Nc1ccc2c(c1)OCO2)c1cnc(N2CCOCC2)nc1	USP8 inh 81, USP17 inh 40
CC(OC(=O)c1ccc2c(c1)OCO2)C(=O)NCC1CCCCC1 (configuration not stated)	USP30 inh 54, USP17 inh 54
CCCn1cnc2nc(CSc3ccccc3NC(=O)c3ccccc3F)cc(=O)n21	none
Cc1ccc(CC(=O)Nc2cnc(-c3ccccc3)nc2)cc1	none
Cc1nn(-c2ccccc2)c(C)c1C(=O)OCC(=O)N(C)c1ccccc1	none
Cc1ccc(S(=O)(=O)c2c[nH]c3cc(F)ccc3c2=O)cc1F	USP8 inh 69
Cc1ccccc1-c1nc(CS(=O)(=O)CC(=O)Nc2ccccc2Cl)c(C)o1	none
O=c1c2[nH]c3ccc(Br)cc3c2ncn1CCO	none
COc1cc2c(=O)n(CCC(=O)NCc3ccco3)c(=O)n(CC(=O)Nc3c(C)cccc3C)c2cc1OC	USP30 inh 30, USP8 inh 38, USP17 inh 61, USP28 block 65
COc1ccccc1CNC(=O)CS(=O)(=O)Cc1nc(-c2ccccc2F)oc1C	USP17 inh 57.9
O=[N+]([O-])c1cc(S(=O)(=O)Nc2ccccc2)ccc1NCc1ccc(F)cc1	USP30 inh 35
O=C(Nc1cccc(Cl)c1)c1cc(-c2cccnc2)n[nH]1	USP30 inh 47, USP8 inh 83, USP10 inh 47, USP17 inh 83, USP28 block 55
Clc1ccccc1-c1nc2ccccc2c2nncn12	none
Cc1cccc(C(=O)NC(Cc2ccccc2)c2nc3ccccc3n2C)c1 (configuration not stated)	USP30 inh 45 (no result: USP17 inh)
O=C(CNc1ccc(F)c(Cl)c1)Nc1ccc2c(c1)OCCO2	USP28 block 63.5
O=C(CCCSc1nc2ccccc2[nH]1)Nc1cccc(-n2cnnn2)c1	none
Cc1ccc2[nH]c3c(=O)n(Cc4cccnc4)cnc3c2c1	USP17 inh 34
Cc1ccc(N=Cc2sc(O)c3ccccc23)c(C)c1	none
Cc1cc2c3c([nH]c2cc1S(=O)(=O)N1CCCCC1C)CC(C)(C)CC3=O (configuration not stated)	none

High-throughput results as filed in PubChem.
